Laboratory results from PubChem BioAssay AID588719 (Southern Research Specialized Biocontainment Screening …, 2011).
Out of some 1,500 compounds screened, about 920 (61%) were called active. The rule behind the calls is not given here. So high a share suggests a set chosen from earlier hits. The list shows a part of the results. Results with a measured potency or affinity are listed apart.

Assay: Vero 76 cell cytotoxicity, dose response, cytotoxicity control for VEEV inhibitor project (AID 588719)
Settings: Vero 76 cells viability, cytotoxicity counter-screen; series mostly up to 25 µM

Q: For c1ccc(CCNc2ccc3c(c2)Cc2ccccc2-3)nc1, which outcome is on record?
A: inactive

Q: With Cc1cc2ccc3ccccc3c2cc1CN(C)C as the molecule, how does the outcome read?
A: inactive

Q: Which outcome does the source give for Cc1cccc(C(=O)Nc2ccccc2SCC2CSc3nc4ccccc4c(=O)n32)c1 (stereo not given) here?
A: inactive

Q: For O=C(CC1C(=O)NC2CCCCC2N1C(=O)c1ccc([N+](=O)[O-])cc1)Nc1ccccc1 (stereo not given), which outcome is on record?
A: inactive

Q: With CC(=O)C1C(N2CC2)CC2C3CCC4=CC(=O)CCC4(C)C3CCC21C (stereo not given) as the molecule, how does the outcome read?
A: inactive

Q: With CN1CCN(/N=C/c2ccc(N(c3ccccc3)c3ccccc3)cc2)CC1 as the molecule, how does the outcome read?
A: inactive

Q: Which outcome does the source give for OC1(c2cccs2)CN(c2ccc(Br)cc2)C2=[N+]1CCCS2 (stereo not given) here?
A: inactive

Q: With Nc1ccccc1/C=C/c1ccccc1N as the molecule, how does the outcome read?
A: inactive

Q: With CN(C)CCC(=O)C(Cc1ccccc1)c1ccccc1 (stereo not given) as the molecule, how does the outcome read?
A: inactive

Q: With Cc1nn(-c2ccccc2)nc1C(=O)Nc1nnc(C(F)(F)F)s1 as the molecule, how does the outcome read?
A: inactive

Q: With CCCc1nnc(NC(=O)c2nc(S(=O)(=O)Cc3ccc(C)cc3)ncc2Cl)s1 as the molecule, how does the outcome read?
A: inactive

Q: Which outcome does the source give for COc1ccccc1NC(=O)c1nc(S(=O)(=O)Cc2ccccc2)ncc1Cl here?
A: inactive

Q: For Cc1ccc(C)c(NS(=O)(=O)c2ccc(-n3cccn3)cc2)c1, which outcome is on record?
A: inactive

Q: For Cc1ccccc1-c1n[nH]c(=S)n1/N=C/c1ccc(-c2ccccc2Br)o1, which outcome is on record?
A: inactive

Q: For O=C(COC(=O)c1ccc(Br)o1)NCc1ccc(Cl)cc1, which outcome is on record?
A: inactive

Q: With Cc1noc(C)c1NC(=O)N(C)C[C@H]1OCc2cnnn2CCCC(=O)N([C@H](C)CO)C[C@@H]1C as the molecule, how does the outcome read?
A: inactive

Q: For CC(C)(C)C(=O)Nc1sc(-c2ccccc2)cc1C(=O)O, which outcome is on record?
A: inactive

Q: With Nc1cc[n+](CC(=O)c2ccc3c(c2)OCCO3)cc1 as the molecule, how does the outcome read?
A: inactive

Q: Which outcome does the source give for CN(C)c1ccc(C(=O)c2ccc(N(C)C)c3ccccc23)cc1 here?
A: inactive

Q: For O=C(OCC(=O)N1CCOCC1)c1ccc2[nH]c3c(c2c1)CCCC3, which outcome is on record?
A: inactive

Q: With COc1ccc(-n2c(O)c(C=NCCN(C)C)c(=O)[nH]c2=O)cc1 as the molecule, how does the outcome read?
A: inactive

Q: With O=C(Nc1ccc(N2CCCCC2)c(Cl)c1)c1cccnc1 as the molecule, how does the outcome read?
A: inactive

Q: For Cc1c(O)c2ccccc2oc1=O, which outcome is on record?
A: inactive

Q: Which outcome does the source give for CC1=C(C(=O)N2CCOCC2)CC(CC(=O)NC2CCCCC2)C(=O)N1Cc1ccc(C(C)(C)C)cc1 (stereo not given) here?
A: inactive

Q: For COc1ccc(C2CC(=O)C3=C(C2)NC(C)=C(C#N)C3c2ccc(N(C)C)cc2)cc1 (stereo not given), which outcome is on record?
A: inactive

Q: With CC(=O)/C(C#N)=C1\NC(=O)C(Cc2ccccc2)S1 (stereo not given) as the molecule, how does the outcome read?
A: inactive

Q: For CCc1nc(CN2CCCC(C(=O)Nc3ccc(-c4cccc(OC)c4)cc3)C2)c(C)[nH]1 (stereo not given), which outcome is on record?
A: inactive

Q: For COc1ccc(O)c(CN2CCCC(C(=O)Nc3cccc(-n4cccn4)c3)C2)c1 (stereo not given), which outcome is on record?
A: inactive

Q: Which outcome does the source give for COc1ccc(-c2csc(NC(=S)NC(=O)c3cccs3)n2)cc1Br here?
A: inactive

Q: With CN(c1ccc(OCC(=O)Nc2ccccc2C(=O)O)cc1)S(=O)(=O)c1ccc(Cl)cc1 as the molecule, how does the outcome read?
A: inactive

Q: For Cc1nn(Cc2c(Cl)cccc2Cl)c(C)c1NC(=O)c1cc(C(C)C)on1, which outcome is on record?
A: inactive

Q: With O=c1[nH]c(SCc2nc3c(cnn3-c3ccccc3)c(=O)[nH]2)nc2ccccc12 as the molecule, how does the outcome read?
A: inactive

Q: With CCN(CC)P(=O)(NC(=O)C(Cl)(Cl)Cl)N(CC)CC.[Cl-].[Cl-].[Cl-].[Nd+3] as the molecule, how does the outcome read?
A: inactive

Q: For Cc1nc(/C(N)=N/OC(=O)c2ccccc2Cl)c(C(F)(F)F)o1, which outcome is on record?
A: inactive

Q: Which outcome does the source give for C/C(N)=C(/C#N)C(=O)CSc1nnc(-c2ccc(OC(F)F)cc2)o1 here?
A: inactive

Q: Which outcome does the source give for COc1ccc(NC(=O)N(C)C[C@H]2Oc3cc(Br)ccc3S(=O)(=O)N([C@H](C)CO)C[C@@H]2C)cc1 here?
A: inactive

Q: Which outcome does the source give for Cc1[nH]c(=S)[nH]c(=O)c1Cc1c(O)ccc2ccccc12 here?
A: inactive

Q: For CN(C)C1CCc2[nH]c3c(F)cc(F)cc3c2C1 (stereo not given), which outcome is on record?
A: inactive

Q: With COc1ccc2c(c1)c(CCN)c(C)n2Cc1ccccc1 as the molecule, how does the outcome read?
A: inactive

Q: For Cc1ccc2nc(-c3ccc(NS(=O)(=O)c4c(C)n(C)c(=O)n(C)c4=O)cc3)sc2c1, which outcome is on record?
A: inactive

Q: For COc1cc(NC(=O)C2=C(C)OCCS2)c(Cl)cc1C(=O)NCCCN1CCCC(C)C1 (stereo not given), which outcome is on record?
A: inactive

Q: For Cc1nn2c(NCCN(C)C)c3c(nc2c1-c1ccccc1)CCC3, which outcome is on record?
A: inactive

Q: Which outcome does the source give for CCOC(=O)C(C(=O)OCC)C(c1ccccc1)N1CCN(c2ccccc2)CC1 (stereo not given) here?
A: inactive

Q: For OC1(c2cccs2)CN(c2ccc(Cl)cc2)C2=[N+]1CCCC2 (stereo not given), which outcome is on record?
A: inactive

Q: For Cc1cn([C@H]2C[C@H](O)[C@@H](CCC(=O)NCc3ccc(N(C)C)cc3)O2)c(=O)[nH]c1=O, which outcome is on record?
A: inactive

Q: For CC(C)=CCN1CCN(Cc2nc(C(C)C)cs2)CC1CCO (stereo not given), which outcome is on record?
A: inactive

Q: Which outcome does the source give for N=C1C(c2nc(-c3ccc(Cl)cc3)cs2)=C(O)CN1CCCN1CCOCC1 here?
A: inactive

Q: For O=C1C(=Cc2ccccc2O)SC(=S)N1CCCN1CCOCC1, which outcome is on record?
A: inactive

Q: Which outcome does the source give for COCCNC(=O)CCCn1c(=O)c2cc(OC)c(OC)cc2n(CC(=O)Nc2ccc(C)c(F)c2)c1=O here?
A: inactive

Q: With CC(C)(C)c1cc(NC(=O)c2cc(F)c(F)c(F)c2F)no1 as the molecule, how does the outcome read?
A: inactive

Q: For CCN(Cc1ccncc1)C(=O)c1ccccc1NS(=O)(=O)c1ccc(Br)cc1, which outcome is on record?
A: inactive

Q: For COc1cc(OC)cc(C(=O)NCC(=O)OCC(=O)NC2CCCc3ccccc32)c1 (stereo not given), which outcome is on record?
A: inactive

Q: Which outcome does the source give for COc1cc(OC)cc(C(=O)NCCSc2c[nH]c3ccccc23)c1 here?
A: inactive

Q: For Cc1ccc(C(=O)/C=C/c2ccccc2)o1, which outcome is on record?
A: inactive

Q: For O=C(/C=C/c1ccccc1)c1ccccc1, which outcome is on record?
A: inactive

Q: Which outcome does the source give for CCOc1ccccc1OCCC(=O)N1CCN(S(=O)(=O)c2ccccc2[N+](=O)[O-])CC1 here?
A: inactive

Q: With COc1ccc(C(=O)NCC(=O)NCc2ccc3c(c2)OCO3)cc1[N+](=O)[O-] as the molecule, how does the outcome read?
A: inactive

Q: With O=C(COC(=O)c1ccc(O)cc1)Nc1ccc2c(c1)OCO2 as the molecule, how does the outcome read?
A: inactive

Q: For CCCOc1ccc(Oc2nc(-c3ccncc3)nc3ccccc23)cc1, which outcome is on record?
A: inactive

Q: For COc1ccccc1[C@]1(C)ON(c2ccccc2C(F)(F)F)C1=O, which outcome is on record?
A: inactive

Q: Which outcome does the source give for [O-][n+]1onc2c1CCc1[nH]c(-c3ccccc3)nc1-2 here?
A: inactive

Q: Which outcome does the source give for COc1ccc(/C=C/C(=O)c2cc3cccc(OC)c3oc2=O)cc1 here?
A: inactive

Q: Which outcome does the source give for COc1ccc(C=CC(=O)c2c(OC)cc(OC)c(OC)c2O)cc1 here?
A: inactive

Q: Which outcome does the source give for CCOC(=O)NNc1cc(C(F)(F)F)ccn1 here?
A: inactive

Q: With Cc1ccc(C(=O)Nc2ccccc2SCC2CSc3nc4ccccc4c(=O)n32)cc1 (stereo not given) as the molecule, how does the outcome read?
A: inactive

Q: For COc1cc2c(cc1NC(=O)c1ccc(C(C)(C)C)cc1)CCCC2, which outcome is on record?
A: inactive

Q: For Cc1ccc(C(C)C)cc1OCC(=O)Nc1nnc(C2CC2)s1, which outcome is on record?
A: inactive

Q: For O=c1oc2ccccc2cc1-c1csc(Nc2ccc(O)cc2)n1, which outcome is on record?
A: inactive

Q: For COc1cccc(NC(=O)c2ncc(Cl)c(Cl)c2Cl)c1, which outcome is on record?
A: inactive

Q: With CCOC(=O)c1ccccc1NC(=O)c1cn(CC)c2nc(C)ccc2c1=O as the molecule, how does the outcome read?
A: inactive

Q: With COc1ccc(CCn2c(-c3ccco3)nc3ccccc3c2=O)cc1OC as the molecule, how does the outcome read?
A: inactive

Q: For CCOc1ccccc1C(=O)NC(C(=O)OCn1nnc2ccccc2c1=O)C(C)C (stereo not given), which outcome is on record?
A: inactive

Q: For CCN1CCN(CCCNC(=O)C2CCCN(c3nc4c(C)cc(C)cc4s3)C2)CC1 (stereo not given), which outcome is on record?
A: inactive

Q: With COC(=O)c1c(-c2ccccc2)csc1NC(=O)c1c(-c2ccccc2)noc1C as the molecule, how does the outcome read?
A: inactive

Q: With CCOC(=O)c1c(NC(=O)c2c(-c3ccccc3)noc2C)sc(C)c1-c1ccccc1 as the molecule, how does the outcome read?
A: inactive

Q: With CCCOc1ccc(C(=O)NNC(=S)NC(=O)c2cc(-c3ccc(Cl)cc3)nc3ccccc23)cc1 as the molecule, how does the outcome read?
A: inactive

Q: With O=C(/C=C/c1cccc([N+](=O)[O-])c1)c1ccc2c(c1)OCCO2 as the molecule, how does the outcome read?
A: inactive

Q: Which outcome does the source give for CN1C/C(=C/c2ccsc2)C(=O)/C(=C/c2ccsc2)C1 here?
A: inactive

Q: Which outcome does the source give for O=C(CSC1CN(C(c2ccccc2)c2ccccc2)C1)N/N=C/c1ccc(Cl)cc1Cl here?
A: inactive

Q: For O=C(CC(=O)N/N=C/c1ccc(F)cc1)N/N=C/c1ccc(F)cc1, which outcome is on record?
A: inactive

Q: With NC(=S)NN=C(c1ccc(F)cc1)C1CC1 as the molecule, how does the outcome read?
A: inactive

Q: Which outcome does the source give for CCCCCCCCCCCCCCCC(O)C(N)CO (stereo not given) here?
A: inactive

Q: With O=C(N1CCOCC1)N1c2ccccc2Sc2ccccc21 as the molecule, how does the outcome read?
A: inactive

Q: For CN1CCN(C(=O)CCN2C(=O)/C(=C\c3ccc(Cl)cc3Cl)SC2=S)CC1, which outcome is on record?
A: inactive

Q: With NC(=O)c1nsc(C(=O)N(c2ccccc2F)C(C(=O)NCc2ccccc2)c2ccc(O)cc2)c1N (stereo not given) as the molecule, how does the outcome read?
A: inactive

Q: Which outcome does the source give for COC(=O)c1cc2c(N)c(C(=O)c3ccc(Cl)cc3)sc2nc1C(OC)OC here?
A: inactive

Q: With COc1cc2cc(C(=O)N3CC(COS(C)(=O)=O)c4ccc(O)cc43)[nH]c2c(OC)c1OC (stereo not given) as the molecule, how does the outcome read?
A: inactive

Q: Which outcome does the source give for COC(=O)c1ccc(/C=C2/SC(=S)N(CCC(=O)N3CCOCC3)C2=O)cc1 here?
A: inactive

Q: For O=C(O)c1ccccc1Nc1ccc(OC(F)F)cc1, which outcome is on record?
A: inactive

Q: With Cc1cc(-c2ccccc2)nc(N2CCN(c3ccccn3)CC2)n1 as the molecule, how does the outcome read?
A: inactive

Q: Which outcome does the source give for COc1cc2[nH]c3c(N4CCN(c5ccccn5)CC4)ncnc3c2cc1OC here?
A: inactive

Q: With Cc1nc2ccccc2nc(C)c1=NOCc1cccc(F)c1 as the molecule, how does the outcome read?
A: inactive

Q: For Cc1ccc2oc(C(F)(F)C(F)F)cc(=O)c2c1, which outcome is on record?
A: inactive

Q: Which outcome does the source give for O=C(OCc1cn([C@@H]2C[C@H](c3ccc(Cl)cc3)N(C(=O)c3cccs3)C[C@H]2O)nn1)c1ccccc1 here?
A: inactive

Q: Which outcome does the source give for COCCNCC(=O)NC12CC3CC(CC(C3)C1)C2 here?
A: inactive

Q: Which outcome does the source give for CC(OCCN(C)C)C(=O)C12CC3CC(CC(C3)C1)C2 (stereo not given) here?
A: inactive

Q: With Cc1ncc([N+](=O)[O-])n1CC(=O)NCCc1ccccc1 as the molecule, how does the outcome read?
A: inactive

Q: For CC1N(C)c2cc(NC(=O)c3ccco3)c(P(=O)(Nc3ccc([N+](=O)[O-])cc3)N3CCOCC3)cc2C1(C)C (stereo not given), which outcome is on record?
A: inactive

Q: Which outcome does the source give for CCC(NC(=O)CCCc1ccccc1)c1ccccc1 (stereo not given) here?
A: inactive

Q: For CCOc1ccc2nc3cc(NCc4ccc(OC)cc4)ccc3c(N)c2c1, which outcome is on record?
A: inactive

Q: Which outcome does the source give for Cc1ccc(NC(=O)C2CCCN2C(=O)OC(C)(C)C)cc1C (stereo not given) here?
A: inactive

Q: For COc1ccccc1C=NN=C1c2ccccc2-c2ccccc21, which outcome is on record?
A: inactive

Q: For COc1cccc(-c2ccc(NC(=O)C3CCCN(Cc4cnn(C)c4C)C3)cc2)c1 (stereo not given), which outcome is on record?
A: inactive

Q: For COc1cccc(-c2ccc(NC(=O)C3CCCN(Cc4cnn(C)c4)C3)cc2)c1 (stereo not given), which outcome is on record?
A: inactive

Q: Which outcome does the source give for O=C1C2CCCN2C(c2ccc(F)cc2)N1c1ccc(Cl)cc1 (stereo not given) here?
A: inactive
